Data as given in PubChem BioAssay AID1159580 (chemical genetic matrix, 2015).
Screen size: about 5,500 compounds; about 2,000 (36%) were called active. Roughly 18% stayed inconclusive and do not appear here. Cut-off read from the data, not from the text of the source: active = normalized growth mostly below about 0.91 (no sharp cut-off); inconclusive = no clear call, values can overlap the other calls; inactive = mostly above about 0.92. The list shows a part of the results.

Test: chemical genetic growth profiling, strain panel (AID 1159580);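 note: tested at 20 µM; growth read once vehicle control cultures reached saturation at 30 °C; 1 = growth at the plate median or of vehicle wells; lower values mean less growth of the strain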
Settings: growth OD
[1] = S. cerevisiae deletion strains, locus YAL013W, strain DEP1, hits give low values
[2] = S. cerevisiae deletion strains, locus YBR229C, strain ROT2, hits give low values
[3] = S. cerevisiae deletion strains, locus YDL101C, strain DUN1, hits give low values
[4] = S. cerevisiae deletion strains, locus YDL134C, strain PPH21, hits give low values
[5] = S. cerevisiae deletion strains, locus YDR150W, strain NUM1, hits give low values
[6] = S. cerevisiae deletion strains, locus YEL061C, strain CIN8, hits give low values
[7] = S. cerevisiae deletion strains, locus YGR078C, strain PAC10, hits give low values
[8] = S. cerevisiae deletion strains, locus YHR030C, strain SLT2, hits give low values
[9] = S. cerevisiae deletion strains, locus YHR087W, strain rtc3, hits give low values
[10] = S. cerevisiae deletion strains, locus YJL187C, strain SWE1, hits give low values
[11] = S. cerevisiae deletion strains, locus YJR043C, strain POL32, hits give low values
[12] = S. cerevisiae deletion strains, locus YJR075W, strain HOC1, hits give low values
[13] = S. cerevisiae deletion strains, locus YKL190W, strain CNB1, hits give low values
[14] = S. cerevisiae deletion strains, locus YLR039C, strain RIC1, hits give low values
[15] = S. cerevisiae deletion strains, locus YLR058C, strain SHM2 (second series), hits give low values
[16] = S. cerevisiae deletion strains, locus YLR085C, strain ARP6, hits give low values
[17] = S. cerevisiae deletion strains, locus YLR262C, strain YPT6, hits give low values
[18] = S. cerevisiae deletion strains, locus YML094W, strain GIM5, hits give low values
[19] = S. cerevisiae deletion strains, locus YMR219W, strain ESC1, hits give low values
[20] = S. cerevisiae deletion strains, locus YMR263W, strain SAP30, hits give low values
[21] = S. cerevisiae deletion strains, locus YMR307W, strain GAS1, hits give low values
[22] = S. cerevisiae deletion strains, locus YNL153C, strain GIM3, hits give low values
[23] = S. cerevisiae deletion strains, locus YNL298W, strain CLA4 (second series), hits give low values
[24] = S. cerevisiae deletion strains, locus YNL322C, strain KRE1, hits give low values
[25] = S. cerevisiae deletion strains, locus YNR030W, strain Alg12, hits give low values
[26] = S. cerevisiae deletion strains, locus YOL006C, strain TOP1, hits give low values
[27] = S. cerevisiae deletion strains, locus YPL055C, strain LGE1, hits give low values
[28] = S. cerevisiae deletion strains, locus YPL241C, strain CIN2, hits give low values
[29] = S. cerevisiae deletion strains, locus YPR135W, strain CTF4, hits give low values

Measured: normalized growth

O=C(N/N=C\c1c(O)ccc2ccccc12)N/N=C\c1c(O)ccc2ccccc12
inactive: [1] 0.996 | [2] 0.975 | [3] 1.02 | [4] 0.94 | [5] 0.908 | [6] 0.962 | [7] 1.01 | [8] 0.875 | [9] 0.989 | [10] 0.994 | [11] 0.988 | [12] 1.07 | [13] 1.01 | [14] 1.03 | [15] 0.992 | [16] 0.899 | [17] 0.953 | [18] 0.924 | [19] 1.02 | [20] 0.928 | [21] 1.09 | [22] 0.951 | [23] 0.879 | [24] 1.02 | [25] 0.928 | [26] 0.888 | [27] 1.01 | [28] 0.939 | [29] 0.968 | S. cerevisiae strains, strain wild type, hits give low values 0.994

O=C(N/N=C\c1cc(Br)ccc1O)c1ccccc1Oc1ccccc1
active: S. cerevisiae deletion strains, locus YLR113W, strain HOG1, hits give low values 0.694 | S. cerevisiae deletion strains, locus YPL256C, strain CLN2, hits give low values 0.764
inactive: S. cerevisiae deletion strains, locus YAR019C, strain CDC15, hits give low values 0.963 | S. cerevisiae deletion strains, locus YBL105C, strain PKC1, hits give low values 0.976 | S. cerevisiae deletion strains, locus YBR135W, strain CKS1, hits give low values 0.981 | S. cerevisiae deletion strains, locus YBR136W, strain MEC1, hits give low values 0.963 | S. cerevisiae deletion strains, locus YBR160W, strain CDC28, hits give low values 0.973 | S. cerevisiae deletion strains, locus YDL017W, strain CDC7, hits give low values 0.969 | S. cerevisiae deletion strains, locus YDL028C, strain MPS1, hits give low values 0.96 | [3] 0.97 | S. cerevisiae deletion strains, locus YDL108W, strain KIN28, hits give low values 0.971 | S. cerevisiae deletion strains, locus YDL132W, strain cdc53, hits give low values 0.966 | S. cerevisiae deletion strains, locus YDL214C, strain PRR2, hits give low values 0.932 | S. cerevisiae deletion strains, locus YDR052C, strain DBF4, hits give low values 0.97 | S. cerevisiae deletion strains, locus YDR054C, strain cdc34, hits give low values 0.968 | S. cerevisiae deletion strains, locus YDR226W, strain ADK1, hits give low values 0.972 | S. cerevisiae deletion strains, locus YDR477W, strain SNF1, hits give low values 0.943 | S. cerevisiae deletion strains, locus YER123W, strain YCK3, hits give low values 0.879 | S. cerevisiae deletion strains, locus YER133W, strain GLC7, hits give low values 0.955 | S. cerevisiae deletion strains, locus YFL009W, strain cdc4, hits give low values 0.964 | S. cerevisiae deletion strains, locus YFL029C, strain CAK1, hits give low values 0.953 | S. cerevisiae deletion strains, locus YFR003C, strain YPI1, hits give low values 0.969 | S. cerevisiae deletion strains, locus YFR019W, strain FAB1, hits give low values 0.953 | S. cerevisiae deletion strains, locus YFR028C, strain CDC14, hits give low values 0.965 | S. cerevisiae deletion strains, locus YGR040W, strain KSS1, hits give low values 0.942 | S. cerevisiae deletion strains, locus YGR052W, strain FMP48, hits give low values 0.954 | S. cerevisiae deletion strains, locus YGR092W, strain DBF2, hits give low values 0.914 | [8] 0.854 | S. cerevisiae deletion strains, locus YHR079C, strain IRE1, hits give low values 0.885 | S. cerevisiae deletion strains, locus YHR082C, strain KSP1, hits give low values 0.924 | S. cerevisiae deletion strains, locus YHR205W, strain SCH9, hits give low values 0.838 | S. cerevisiae deletion strains, locus YIL147C, strain SLN1, hits give low values 0.949 | S. cerevisiae deletion strains, locus YJL095W, strain BCK1, hits give low values 0.846 | S. cerevisiae deletion strains, locus YJL128C, strain PBS2, hits give low values 0.928 | S. cerevisiae deletion strains, locus YJL157C, strain FAR1, hits give low values 0.955 | S. cerevisiae deletion strains, locus YJR016C, strain ILV3, hits give low values 0.979 | S. cerevisiae deletion strains, locus YJR066W, strain TOR1 (second series), hits give low values 0.901 | S. cerevisiae deletion strains, locus YJR066W, strain TOR1, hits give low values 0.953 | S. cerevisiae deletion strains, locus YKL048C, strain ELM1, hits give low values 0.915 | S. cerevisiae deletion strains, locus YKL067W, strain YNK1, hits give low values 0.923 | S. cerevisiae deletion strains, locus YKL101W, strain HSL1, hits give low values 0.89 | S. cerevisiae deletion strains, locus YKL193C, strain SDS22, hits give low values 0.972 | S. cerevisiae deletion strains, locus YKL203C, strain TOR2, hits give low values 1 | S. cerevisiae deletion strains, locus YLR133W, strain CKI1, hits give low values 0.916 | S. cerevisiae deletion strains, locus YLR403W, strain SFP1, hits give low values 0.927 | S. cerevisiae deletion strains, locus YML070W, strain DAK1, hits give low values 0.888 | S. cerevisiae deletion strains, locus YMR001C, strain CDC5, hits give low values 0.972 | S. cerevisiae deletion strains, locus YMR205C, strain PFK2 (second series), hits give low values 0.919 | S. cerevisiae deletion strains, locus YMR277W, strain FCP1, hits give low values 0.98 | S. cerevisiae deletion strains, locus YNL006W, strain LST8, hits give low values 0.977 | S. cerevisiae deletion strains, locus YNL020C, strain ARK1, hits give low values 0.935 | S. cerevisiae deletion strains, locus YNL161W, strain CBK1, hits give low values 0.982 | S. cerevisiae deletion strains, locus YNL183C, strain NPR1, hits give low values 0.883 | S. cerevisiae deletion strains, locus YNL207W, strain RIO2, hits give low values 0.976 | S. cerevisiae deletion strains, locus YNL222W, strain SSU72, hits give low values 0.969 | S. cerevisiae deletion strains, locus YNL307C, strain MCK1 (second series), hits give low values 0.912 | S. cerevisiae deletion strains, locus YOL078W, strain AVO1, hits give low values 0.98 | S. cerevisiae deletion strains, locus YOL136C, strain PFK27, hits give low values 0.909 | S. cerevisiae deletion strains, locus YOR061W, strain CKA2, hits give low values 0.939 | S. cerevisiae deletion strains, locus YOR119C, strain RIO1, hits give low values 0.97 | S. cerevisiae deletion strains, locus YOR231W, strain MKK1, hits give low values 0.892 | S. cerevisiae deletion strains, locus YOR329C, strain SCD5, hits give low values 0.968 | S. cerevisiae deletion strains, locus YPL031C, strain PHO85, hits give low values 0.94 | S. cerevisiae deletion strains, locus YPL153C, strain RAD53, hits give low values 0.934 | S. cerevisiae deletion strains, locus YPL204W, strain HRR25, hits give low values 0.94 | S. cerevisiae deletion strains, locus YPL209C, strain IPL1, hits give low values 0.974 | S. cerevisiae deletion strains, locus YPR025C, strain CCL1, hits give low values 0.969 | S. cerevisiae deletion strains, locus YPR106W, strain ISR1, hits give low values 0.976 | S. cerevisiae deletion strains, locus YPR111W, strain DBF20, hits give low values 0.947 | S. cerevisiae deletion strains, strain NNK1, hits give low values 0.959 | S. cerevisiae deletion strains, strain TSCII, hits give low values 0.972

Nc1ccccc1C(=O)N/N=C\c1cccc2ccccc12
inactive: [1] 0.994 | [2] 0.977 | [3] 1.01 | [5] 0.971 | [7] 0.993 | [9] 0.992 | [10] 0.994 | [11] 1.01 | [12] 0.979 | [13] 0.944 | [15] 0.991 | [19] 0.989 | [20] 0.992 | [22] 1.01 | [24] 0.992 | [27] 0.973 | [29] 0.66
active: [4] 0.813 | [6] 0.85 | [8] 0.461 | [14] 0.734 | [16] 0.615 | [17] 0.803 | [18] 0.831 | [21] 0.526 | [23] 0.807 | [25] 0.875 | [26] 0.535 | [28] 0.819
